Test results reported in PubChem BioAssay (Tox21).
Where “and” joins values, the source holds several entries; their conditions need not be identical. Identical values can stand only once. Records with an inconclusive call do not appear. Where a structure was tested more than once in an assay, its records may differ in their call. Calls of active or inactive are those of the source. Unless noted, calls follow the shape of the dose curve; as a rule, active = well fitted curve in the direction sought with a large enough effect in the repeat runs; inconclusive = weak or mixed curves; inactive = no such curve, though single readings can be large; an effect the other way counts as inactive or inconclusive.

Key:
[1] = qHTS assay to identify small molecule agonists of the vitamin D receptor (VDR) signaling pathway - cell viability counter screen (AID 743224); also: nearly all actives have a fitted effect of over 50% in size; also: potency is read from the fitted curve at half-maximal effect
In short: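 VDR-bla cells, 4 h after plating, exposed to compounds for 16 h at 37C; viability then read in the same wells as CellTiter-Glo luminescence after 30 min at room temperature, following the bla FRET read.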

[2] = qHTS assay to identify small molecule agonists of the NFkB signaling pathway (AID 1159509; active = well fitted curve in the direction sought with a large enough effect in the signal ratio in the repeat runs, not every such curve was filed as active; the % refers to the signal ratio; also: series mostly up to about 61 µM)
In short: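 NFkB-bla ME-180 cells carry a beta-lactamase reporter under an NF-kB response element. They were plated overnight, then exposed to compounds for 5 h at 37 C. Read-out is LiveBLAzer FRET after 1.5 hr at room temperature (405 nm excitation; 460/530 nm emission).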

[3] = qHTS assay to identify small molecule agonists of the NFkB signaling pathway - cell viability counter screen (AID 1159515; calls by dose curve; also: series mostly up to about 61 µM; nearly all actives have a fitted effect of over 55% in size)
In short: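 NFkB-bla ME-180 cells, 2,000/well, plated overnight at 37 C; compound added for 5 hr at 37 C. Viability read in the same wells as the bla reporter, by CellTiter-Glo luminescence after 30 min at room temperature.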

[4] = qHTS assay to identify small molecule agonists of the endoplasmic reticulum stress response signaling pathway (AID 1159516; active = well fitted activation curve with a large enough effect in the signal ratio in the repeat runs, not every such curve was filed as active; the % refers to the signal ratio)
In short: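 CellSensor ESRE-bla HeLa cells, 1,500 per well, plated overnight, then exposed to compounds for 5 hr at 37 C. Beta-lactamase reporter read with LiveBLAzer B/G FRET substrate after 2 hr at room temperature, 405 nm excitation, 460 and 530 nm emission.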

[5] = qHTS assay to identify small molecule agonists of the endoplasmic reticulum stress response signaling pathway - cell viability counter screen (AID 1159517; calls by dose curve;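 also: HeLa cells carrying an ER stress response element beta-lactamase reporter; series mostly up to about 61 µM; nearly all actives have a fitted effect of over 50% in size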)
In short: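 HeLa cells carrying an ESRE-driven beta-lactamase reporter receive compound for 5 hr at 37 C. Cell viability is then gauged with CellTiter-Glo by luminescence, 30 min at room temperature.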

[6] = qHTS assay to identify small molecule antagonists of the retinoid-related orphan receptor gamma (ROR-gamma) signaling pathway - cell viability counter screen (AID 1159520); also: nearly all actives have a fitted effect of over 50% in size
In short: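 Cytotoxicity was read from cellular ATP (CellTiter-Glo luminescence) after 16 hr at 37 C with 1 uM doxycycline induction. The inducer was added 2 hr after compound transfer to Tet-on ROR gamma CHO cells.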

[7] = qHTS assay to identify small molecule agonists of the AP-1 signaling pathway - cell viability counter screen (AID 1159525; calls by dose curve; also: nearly all actives have a fitted effect of over 55% in size)
In short: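 Luminescent ATP readout (Cell Titer Glo, 30 min RT), normalised to DMSO and tetra n-octyl ammonium bromide controls. Cells were ME-180 AP-1-bla in 0.5% dialyzed FBS Opti-MEM, with a 5 h, 37 °C compound exposure.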

[8] = qHTS assay to identify small molecule agonists of the AP-1 signaling pathway (AID 1159526; calls by dose curve)
[9] = molecular target: Retinoic acid receptor RXR-alpha (Homo sapiens) (UniProt P19793); experiment: qHTS assay to identify small molecule agonists of the RXR signaling pathway (AID 1159527; calls by dose curve; also: nearly all actives have a fitted effect of over 35% in size)
In short: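 qHTS of the Tox21 10K library in GeneBLAzer RXR-alpha HEK 293T cells carrying a beta-lactamase reporter […]; 16 hr treatment, 9-cis retinoic acid as agonist control, FRET read-out.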

[10] = qHTS assay to identify small molecule agonists of the RXR signaling pathway - cell viability counter screen (AID 1159529); also: nearly all actives have a fitted effect of over 50% in size; also: potency is read from the fitted curve at half-maximal effect
In short: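 Cell viability is measured by CellTiter-Glo luminescence, 30 min at room temperature, in wells already read for beta-lactamase. Engineered HEK 293T cells (RXR-alpha-UAS-bla) are dosed 16 hr at 37 C. Tetraoctyl ammonium bromide serves as positive control.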

[11] = qHTS assay to identify small molecule antagonists of the retinoid acid receptor (RAR) signaling pathway - cell viability counter screen (AID 1159551); also: nearly all actives have a fitted effect of over 35% in size
In short: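 C3RL4 RARE-luciferase cells, 1,000/well, incubated overnight, then dosed with compound plus 1 uM retinol (final). After 6 hr at 37 C, viability read by CellTiter-Glo ATP luminescence following 30 min at room temperature.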

[12] = qHTS assay to identify small molecule antagonists of the vitamin D receptor (VDR) signaling pathway - cell viability counter screen (AID 743225); also: nearly all actives have a fitted effect of over 50% in size
In short: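 Cells (VDR-UAS-bla HEK 293T) are plated, rested 4 h at 37C, dosed with compound and 3 nM final 1-alpha,25-dihydroxy vitamin D3, and incubated 16 h. Viability is taken from CellTiter-Glo luminescence in the reporter wells.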

[13] = molecular target: Nuclear receptor ROR-gamma (Homo sapiens) (UniProt P51449); experiment: qHTS assay to identify small molecule antagonists of the retinoid-related orphan receptor gamma (ROR-gamma) signaling pathway (AID 1159521)
In short: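 RORγ antagonism is scored from reduced reporter luminescence in Tet-on CHO cells. Induction used 1 uM final doxycycline hyclate for 16 h at 37 C, following a 2 h compound exposure.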

[14] = qHTS assay to identify small molecule antagonists of the retinoic acid receptor (RAR) signaling pathway (AID 1159552; also: nearly all actives have a fitted effect of over 50% in size)
In short: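 Quantitative HTS in C3RL4 RARE-luciferase reporter cells. Compounds were added with 1 uM (final) retinol; luminescence was read after 6 hr.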

[15] = qHTS assay to identify small molecule agonists of the retinoic acid receptor (RAR) signaling pathway (AID 1159553); also: potency is read from the fitted curve at half-maximal effect
In short: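 C3RL4 RARE-luciferase cells were seeded at 1,000/well and grown overnight at 37 C, then exposed to compounds for 6 hr at 37 C, 5% CO2. Luciferase reagent was added and luminescence was read after 30 min at room temperature.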

[16] = qHTS assay to identify small molecule antagonists of the estrogen related receptor (ERR) signaling pathway - cell viability counter screen (AID 1224818); also: series mostly up to about 46 µM
In short: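 ERR cells, 2,000 per well, compound added after 6 h and incubated 17.5 h at 37 C. Viability read by CellTiter-Fluor fluorescence after a further 30 min at 37 C.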

[17] = qHTS assay to identify small molecule antagonists of the estrogen related receptor signaling pathway with the pleiotropic PPARgamma coactivator (PGC) cell viability counter screen (AID 1224822; also: series mostly up to about 46 µM)
In short: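 PGC/ERR cells rested 6 h, then compound-treated 17.5 h at 37 C. CellTiter-Fluor added for 30 min at 37 C, viability measured by fluorescence intensity.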

[18] = qHTS assay to identify small molecule agonists of the estrogen related receptor (ERR) signaling pathway (AID 1224820)
In short: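 ERR reporter cell line (from NTP), 2,000 cells/well, incubated 6 h before compound addition, then 18 h at 37 C. Luminescence measured 30 min after One-Glo reagent at room temperature.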

[19] = system: estrogen-related receptor alpha (ERRalpha) with PGC-1alpha coactivator, human; experiment: qHTS assay to identify small molecule antagonists of the estrogen related receptor signaling pathway with the pleiotropic PPARgamma coactivator (PGC) (AID 1224821; calls by dose curve)
In short: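 PGC/ERR reporter cell line, plated 6 h before compound addition, then exposed 18 h at 37 °C. Luciferase activity read by luminescence 30 min after One-Glo addition; decrease indicates antagonism.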

Measured: Potency

Sequence of Retinoic acid receptor RXR-alpha (Homo sapiens) (P19793 whole entry, looked up): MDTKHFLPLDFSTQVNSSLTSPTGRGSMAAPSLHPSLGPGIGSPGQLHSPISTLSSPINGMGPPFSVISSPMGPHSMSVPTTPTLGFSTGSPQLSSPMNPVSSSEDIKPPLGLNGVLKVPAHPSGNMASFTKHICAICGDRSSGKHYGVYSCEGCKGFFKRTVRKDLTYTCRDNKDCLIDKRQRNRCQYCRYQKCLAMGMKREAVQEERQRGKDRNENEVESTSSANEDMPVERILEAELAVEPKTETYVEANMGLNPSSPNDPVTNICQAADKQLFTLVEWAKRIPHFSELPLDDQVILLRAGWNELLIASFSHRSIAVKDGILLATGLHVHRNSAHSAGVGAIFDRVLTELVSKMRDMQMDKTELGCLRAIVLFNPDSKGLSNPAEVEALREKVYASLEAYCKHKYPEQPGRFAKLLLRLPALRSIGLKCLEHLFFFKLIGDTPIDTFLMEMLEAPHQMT

CS(=O)(=O)c1ccc([C@@H](O)[C@@H](CO)NC(=O)C(Cl)Cl)cc1
not listed: [12] | [13] | [14] | [15] | [16] | [17] | [18] | [19]
inactive: all other assays above

CC(C)NCC(O)COc1cccc2ccccc12 (stereo not drawn)
not listed: [8] | [18] | [19]
inactive: all other assays above

CCCCC(CC)C(=O)OCCOCCOCCOC(=O)C(CC)CCCC (stereo not drawn)
not listed: [16] | [17] | [18] | [19]
inactive: all other assays above

Cc1ccc(C)c(C)c1
not listed: [12] | [16] | [17] | [18] | [19]
inactive: all other assays above

Cc1cc(NS(=O)(=O)c2ccc(N)cc2)no1
not listed: [9] | [14] | [16] | [17] | [18] | [19]
inactive: all other assays above

CC(C)Cc1ccccc1
not listed: [12] | [16] | [17] | [18] | [19]
inactive: all other assays above

Cc1cc(O)cc(C)c1Cl
not listed: [12] | [16] | [17] | [18] | [19]
inactive: all other assays above

Nc1cc(-c2ccncc2)c[nH]c1=O
not listed: [16] | [17] | [18] | [19]
inactive: all other assays above

Cc1cc(O)c2c(c1)C(=O)c1cc(O)cc(O)c1C2=O
active: [15] 9.47 µM
24 µM (active) and inactive: [1]
not listed: [6] | [8] | [12] | [16] | [17]
inactive: all other assays above

CCCCCC/C=C/CCCCCCCC(=O)O
not listed: [12] | [16] | [17] | [18] | [19]
inactive: all other assays above

Cc1cc(Cc2ccc(N)c(C)c2)ccc1N
not listed: [9] | [16] | [17] | [18] | [19]
inactive: all other assays above

CCCCC/C=C\C/C=C\CCCCCCCC(=O)OC
inactive and 49 µM (active): [1]
inactive and 34.7 µM (active): [10]
not listed: [16] | [17] | [18] | [19]
inactive: all other assays above

O=C(c1ccc(O)cc1)c1ccc(O)cc1O
not listed: [9] | [10] | [11] | [16] | [17] | [18] | [19]
inactive: all other assays above

NS(=O)(=O)c1cc2c(cc1Cl)NC=NS2(=O)=O
not listed: [12] | [18] | [19]
inactive: all other assays above

NC(=O)NNc1ccccc1
not listed: [5] | [16] | [17] | [18] | [19]
inactive: all other assays above

CC(=O)Nc1ccc(C(=O)O)cc1
not listed: [16] | [17] | [18] | [19]
inactive: all other assays above

COC(=O)c1ccccc1O
43.8 µM (active) and inactive: [10]
not listed: [9] | [16] | [17] | [18] | [19]
inactive: all other assays above

CNC[C@H](O)[C@@H](O)[C@H](O)[C@H](O)CO
not listed: [5] | [12] | [16] | [17] | [18] | [19]
inactive: all other assays above
